TIM10 inh: growth inhibitors of isogenic TIM10 control yeast, primary screen, counter-screen for tim10-1 yeast inhibitor project, luminescence, uHTS; S. cerevisiae TIM10 strain growth, BacTiter-Glo luminescence, 24 h; inhibition, % at 10 µM; 330,000 tested, 1.4% active; AID 463195, 2010;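 active means inhibition of 40% or more at the single tested concentration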;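 further: wild-type TIM10 isogenic control strain grown at permissive 25 °C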
PfHsp90 yeast 2: growth inhibition of PfHsp90-expressing yeast, primary screen, antimalarial PfHsp90 inhibitor project, S. cerevisiae, BacTiter-Glo luminescence, single point, set 2; BacTiter-Glo ATP, 48 h; yeast lacking PDR1 and PDR3 efflux regulators; inhibition, % at 9.4 µM; 310,000 tested, 0.32% active;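 active means every replicate shows inhibition above about 80%, whatever the replicate mean, limit read from the data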
NLRP3 yeast inh: NALP3 inflammasome inhibitors in reconstituted yeast, primary screen, luminescence, uHTS; 330,000 tested, 0.39% active; Yeast reconstituted NLRP3/ASC/caspase-1, beta-gal luminescence, 24 h; inhibition, % at 10 µM;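 active means inhibition of 50% or more; inactive means inhibition below 50%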
tim23-1 inh: growth inhibitors of tim23-1 mutant yeast, primary screen, luminescence, uHTS; S. cerevisiae tim23-1 growth, BacTiter-Glo luminescence, 24 h; inhibition, % at 20 µM; 330,000 tested, 1.3% active; AID 463212, 2010;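 active means growth inhibition of the mutant yeast at or above 50%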;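 further: temperature-sensitive mutant grown at 25 °C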
tim10-1 inh: growth inhibitors of tim10-1 mutant yeast, primary screen, luminescence, uHTS; inhibition, % at 20 µM; AID 463190, 2010; 330,000 tested, 2.2% active; S. cerevisiae tim10-1 ts strain growth, BacTiter-Glo, 24 h;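 active means inhibition of at least 40%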;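 further: mutant grown at 25 °C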
tim10-1 confirm: growth inhibitors of tim10-1 mutant yeast, confirmation, single concentration, luminescence, S. cerevisiae; inhibition, % at 20 µM; S. cerevisiae tim10-1 ts strain growth, BacTiter-Glo, 24 h; 7,400 tested, 56% active; AID 463213, 2010; shares compounds with tim10-1 inh;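 active means inhibition of yeast growth at or above a set limit in either of two repeat tests at 20 µM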;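 further: tim10-1 mutant grown at permissive 25 °C to find synthetic lethal compounds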
Numbers stand for hits; . = inactive; / = no result given. Sampled rows, rich in hits. Any-hit rate of the full collection: about 3.7%.

SMILES	TIM10 inh	PfHsp90 yeast 2	NLRP3 yeast inh	tim23-1 inh	tim10-1 inh	tim10-1 confirm
O=S(=O)(Nc1cc(Cl)ccn1)c1ccc(Cl)cc1	.	.	.	.	42	.
COc1cc(-c2nc(C(=O)NCC3CCCO3)cc3c2[nH]c2ccccc23)cc(OC)c1OC (stereo unspecified)	.	/	.	.	42	.
CC(C)c1ccc(NC2CCCN(C(=O)CCc3cnn(C)c3)C2)cc1 (stereo unspecified)	.	.	.	.	.	/
COc1cc2nc(N3CCN(c4cc(C)ccc4C)CC3)nc(N)c2cc1OC	.	.	.	.	45	.
CN(C(=S)NC(=O)c1ccc(Cl)cc1)C1CCCCC1	.	.	.	.	42	.
O=C(CC(Sc1ccc(Br)cc1)C(=O)O)c1ccc(F)cc1 (stereo unspecified)	.	.	.	.	42	.
Cc1nc([N+](=O)[O-])c(Sc2nc3ccccc3[nH]2)n1Cc1ccccc1	.	.	.	.	44	.
Cc1ccc(S(=O)(=O)n2nc(OC(=O)C3CCCCC3)cc2N)cc1	.	.	.	.	42	.
CC1(C)Cc2ccccc2-c2nc3n(c(=O)c21)CCS3	.	.	.	.	.	/
COc1cc2cc(C(=O)N3CCN(Cc4ccc5c(c4)OCO5)CC3)[nH]c2cc1OC	.	.	.	.	.	/
NC(=O)c1cc(Cl)ccc1OCC(=O)NC1CC1	.	.	.	.	.	/
CCCCN1C(=O)C(=O)N(CC(=O)c2cc(C)n(C3CC3)c2C)C1=O	.	.	.	.	.	/
COc1ccc(NC(=O)/C(=C\c2ccccc2)NC(=O)c2ccco2)cc1	.	.	.	.	.	/
COc1ccc(-c2nn(-c3ccccc3)cc2CNC(=O)c2cccc([N+](=O)[O-])c2)cc1	.	.	.	.	.	/
C=CCOCCN1C(=O)C2C(c3ccccc3)C=CC(c3ccccc3)C2C1=O (stereo unspecified)	.	.	.	.	41	.
CN1CCN(c2nc(-c3ccc(Cl)cc3)cc(=O)[nH]2)CC1	.	.	.	.	.	/
CCc1cc(C(=O)Nc2cc(S(=O)(=O)N3CCOCC3)ccc2N2CCN(CC)CC2)sc1C	/	.	/	/	/	/
Brc1ccc(C2Nc3cccc4cccc(c34)N2)o1	.	.	.	.	42	29
Oc1ccc(-c2nccc(-c3ccc(Cl)cc3)n2)cc1	.	.	.	.	42	43
Cc1cc(C)n2c(SCc3ccccc3Cl)nnc2n1	.	.	.	.	43	.
COc1ccc(-n2cc(-c3ccc(C)cc3)[n+]3c2SCC3)cc1	.	.	.	.	.	/
CCOC(=O)c1c(C)[nH]c(C(=O)Nc2ccc3c(c2)OCO3)c1C	.	/	.	.	43	32
CNCCCOc1ccc(Cl)cc1C(C)(C)C	.	.	.	.	40.7	.
O=C(Cn1c(-c2ccccc2)noc1=O)Nc1ccc(S(=O)(=O)N2CCOCC2)cc1	.	.	.	.	.	/
CSCCC(NC(=O)/C(=C/c1ccco1)NC(=O)c1ccc(Br)o1)C(=O)O (stereo unspecified)	.	.	.	.	.	/
SMILES	TIM10 inh	PfHsp90 yeast 2	NLRP3 yeast inh	tim23-1 inh	tim10-1 inh	tim10-1 confirm
COc1ccc(OC)c(S(=O)(=O)NCC(c2ccco2)S(=O)(=O)c2ccccc2)c1 (stereo unspecified)	.	/	.	.	43	38
O=C(CCl)N1CCN(S(=O)(=O)c2ccc3ccccc3c2)CC1	.	.	.	.	40.3	33.2
C=CCNC(=O)COC(=O)c1ccc(Cl)c(S(=O)(=O)N(Cc2ccccc2)c2ccccc2)c1	.	.	.	.	.	/
COc1ccccc1NC(=O)C(=O)N1N=C(C(C)C)CC1(O)C(F)(F)F (stereo unspecified)	.	.	.	.	.	/
COC(=O)c1c(Cc2ccccc2Cl)c[nH]c1C	.	.	.	.	41.0	.
CCN(CC)CCNCC1C(=O)O[C@@H]2C[C@@]3(C)CCC[C@H](C)C3=C[C@H]12 (stereo partly specified)	.	.	.	.	51	37
CCN(CC)C(=O)c1c(-c2ccccc2)oc2ccc(OC)cc12	.	.	.	.	41	.
CC1CCCCC1n1c(=S)[nH]c2ccccc2c1=O (stereo unspecified)	.	/	.	.	41.8	.
O=C(COC(=O)c1cc(S(=O)(=O)N2CCCC2)ccc1O)Nc1ccc(F)cc1F	.	.	.	.	.	/
COc1ccc(N2CCN(C(=O)c3cc(-c4ccc(F)cc4)[nH]c3C)CC2)cc1	.	.	.	.	42	40
C/C(=C\C(=O)c1ccccc1)NNc1nc2ccccc2s1	.	.	.	.	55	39
COc1ccc(CCNC(=O)C2CC3Cn4c(nc5ccccc54)C3N2c2ccccc2)cc1 (stereo unspecified)	.	.	.	.	.	/
CC(C)C1N=C(c2ccc3c(c2)OCO3)CC(c2ccccc2O)N1 (stereo unspecified)	.	.	.	.	.	/
Cc1nn(Cc2ccc(Cl)cc2)c(C)c1NC(=O)c1ccc([N+](=O)[O-])cc1	.	.	.	.	53.2	41.0
Oc1cccnc1SCc1ccccc1	.	.	.	.	.	/
CC(=O)c1cccc(NC(=O)CSc2ncc(C(=O)Nc3ccccc3)c(=O)n2C)c1	.	/	.	.	.	/
COC(=O)c1ccc(COc2cc(C)ccc2C)o1	.	.	.	.	.	/
CCN(CC)S(=O)(=O)c1ccc2nc(CCl)[nH]c2c1	.	.	.	.	.	/
CSc1ccccc1NC(=O)C1CC(c2c(F)cccc2Cl)=NO1 (stereo unspecified)	.	.	.	.	46	56
CCN(CC)c1ccc(Nc2nc(-c3cccnc3)cs2)cc1	.	.	.	.	49	33
Cc1occc1-c1nnc(SCC(=O)Nc2ccccc2N2CCCCC2)n1C	.	.	.	.	47	.
CCOc1ccc(C(=O)Nc2cnn(Cc3ccc(Cl)c(Cl)c3)c2)cc1	.	.	.	.	41	35
O=[N+]([O-])c1ccccc1SN(Cc1ccccc1)c1ccccn1	.	.	.	.	42	.
CC(C)(C)C1C=C(Sc2ccccc2)C(=O)O1 (stereo unspecified)	.	.	.	.	43.5	34.9
C#CCOCCOCCOCCNc1nc(N2CCN(C(=O)CCCCCCCCCCNC(=O)[C@H](CCCCN)n3cc(C[C@@H](C)CC)nn3)CC2)nc(N2CCN(C(=O)CCCCCCCCCCNC(=O)[C@H](CCCN=C(N)N)n3cc(C[C@@H](C)CC)nn3)CC2)n1	.	.	.	.	.	/
Cc1cccc(NC2=C(NCCO)C(=O)c3ccccc3C2=O)c1	.	.	.	.	41.5	32.2
COc1ccc(N=c2scc(-c3ccc(OC)cc3)n2CCO)cc1	.	.	.	.	41	.
CC(C)[C@H]1C(=O)Nc2ccccc2N1C(=O)N[C@@H](Cc1ccccc1)C(=O)N[C@H](C(=O)O)c1ccccc1	.	.	.	.	.	/

Bioassay records as filed in PubChem BioAssay.
